According to PubChem BioAssay (EPA / NIEHS):
Results filed as inconclusive are left out. The source made the active and inactive calls. The calls were made as follows, unless noted: active = hit-call score of the fitted dose curve at least 0.9, where 1 is the maximum; inconclusive = response in the unintended direction; inactive = score below 0.9.

What was measured:
[1] = target: Peroxisome proliferator-activated receptor gamma (Homo sapiens) (UniProt P37231); assay: OT_PPARg_PPARgSRC1_0480: Odyssey Thera (OT) 8-hour Protein-Complementation Assay for Peroxisome Proliferator-activated Receptor Gamma / SRC-1 Co-activator (AID 2283387)
In short: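 HEK293T transiently transfected with PPARg and SRC-1 fused to Venus YFP fragments, compounds 8 h at 37C. Fixed, Draq5-stained cells imaged; nuclear/cytoplasmic 488 nm fluorescence ratio over at least 350 cells per image; gain fitted versus DMSO.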

[2] = target: Peroxisome proliferator-activated receptor gamma (Homo sapiens) (UniProt P37231); assay: OT_PPARg_PPARgSRC1_1440: Odyssey Thera (OT) 24-hour Protein-Complementation Assay for Peroxisome Proliferator-activated Receptor Gamma/ SRC-1 Co-activator (AID 2283388)
In short: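 HEK293T cells transiently transfected with PPARg and SRC-1 fused via (Gly4Ser)2 linker to split Venus YFP fragments (IFP1/IFP2) were dosed 24 h; fixed, Draq5-stained, imaged at 488/635 nm; nuclear/cytoplasmic fluorescence ratio scored versus DMSO baseline, gain-of-signal.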

[3] = target: Estrogen receptor (Homo sapiens) (UniProt P03372); assay: OT_ERa_GFPERaERE_0480: Odyssey Thera (OT) 8-hour HeLa Transcription Induction Assay for Estrogen Receptor (AID 2283381; active = hit-call score of the fitted dose curve at least 0.9, where 1 is the maximum; inactive = score below 0.9)
In short: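 GFP-ERE reporter, HeLa, 8 h exposure. Readout: fluorescence microscopy, high-content image analysis. Fit direction positive vs DMSO negative control.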

[4] = target: Estrogen receptor (Homo sapiens) (UniProt P03372); assay: OT_ERa_GFPERaERE_0120: Odyssey Thera (OT) 2-hour HeLa Transcription Induction Assay for Estrogen Receptor (AID 2283382)
In short: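 Fluorescence microscopy read-out: inducible fluorescent protein reporter in HeLa cells, imaged 2 h post-dose. Signal increase over DMSO negative control fitted as single primary endpoint via high content image analysis.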

[5] = target: Bile acid receptor (Homo sapiens) (UniProt Q96RI1); assay: OT_FXR_FXRSRC1_0480: Odyssey Thera (OT) 8-hour HEK293T Protein-Complementation Assay for Farnesoid X receptor/SRC-1 Co-activator (AID 2283383)
In short: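 Fluorescence intensity read-out, 8 h post-dose, HEK293T protein-fragment complementation; FXR bait and SRC-1 prey each linked to reporter fragments. Activity scored as signal increase over DMSO negative control.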

[6] = target: Bile acid receptor (Homo sapiens) (UniProt Q96RI1); assay: OT_FXR_FXRSRC1_1440: Odyssey Thera (OT) 24-hour HEK293T Protein-Complementation Assay for Farnesoid X receptor/SRC-1 Co-activator (AID 2283384)
In short: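 Fluorescence readout, 24 h post-dose, HEK293T; FXR and SRC-1 fused to complementary reporter fragments, association reconstitutes signal. Positive-direction fit vs DMSO baseline.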

[7] = target: Retinoic acid receptor RXR-alpha (Homo sapiens) (UniProt P19793); assay: OT_NURR1_NURR1RXRa_0480: Odyssey Thera (OT) 8-hour HEK293T Protein Complementation Assay for Nurr1/retinoid X receptor (RXR) (AID 2283385)
In short: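 Read-out: fluorescence from protein-fragment complementation between Nurr1 and RXRα in human HEK293T cells, 8 h after dosing. DMSO served as negative control; increased signal counted as activity.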

[8] = target: Retinoic acid receptor RXR-alpha (Homo sapiens) (UniProt P19793); assay: OT_NURR1_NURR1RXRa_1440: Odyssey Thera (OT) 24-hour HEK293T Protein Complementation Assay for Nurr1/retinoid X receptor (RXR) (AID 2283386)
In short: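 Fluorescence PCA read-out; HEK293T; 24 h post-dose; bait/prey fused to reporter fragments; gain-of-signal fit vs DMSO negative control.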

[9] = CEETOX_H295R_11DCORT: CeeTox H295R High-throughput Steroidogenesis Assay for 11-Deoxycortisol (11DCORT) (AID 2283432; active = hit-call score of the fitted dose curve at least 0.9, where 1 is the maximum; inactive = score below 0.9;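 as to AC50: human adrenal H295R cells prestimulated with 10 µM forskolin for 48 h; 11-deoxycortisol secreted into the medium measured by LC-MS/MS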); conditions: actives raise or lower the signal
In short: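 H295R cells prestimulated 48 h with 10 uM forskolin, then exposed 48 h to chemical in 0.1% DMSO. 11-Deoxycortisol in medium quantified by HPLC-MS/MS after MTBE extraction; bidirectional fit versus DMSO. MTT viability read in same wells.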

[10] = CEETOX_H295R_OHPREG: CeeTox H295R High-throughput Steroidogenesis Assay for OH-Pregnenolone (OHPREG) (AID 2283434; active = hit-call score of the fitted dose curve at least 0.9, where 1 is the maximum; inactive = score below 0.9); conditions: actives raise or lower the signal
In short: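 H295R, 10 uM forskolin pre-stim 48 h; test chemical 48 h, 0.1% DMSO final. MTBE extraction, reverse-phase C18 HPLC-ESI+ MS/MS of medium. Gain/loss vs DMSO; viability by MTT in same wells.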

[11] = CEETOX_H295R_OHPROG: CeeTox H295R High-throughput Steroidogenesis Assay for OH-Progesterone (OHPROG) (AID 2283435; active = hit-call score of the fitted dose curve at least 0.9, where 1 is the maximum; inactive = score below 0.9;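 as to AC50: human adrenal H295R cells primed 48 h with 10 µM forskolin; 17alpha-hydroxyprogesterone secreted into medium measured by HPLC-MS/MS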); conditions: actives raise or lower the signal
In short: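 HPLC-MS/MS quantification of 17alpha-hydroxyprogesterone secreted by H295R cells after 48 h chemical exposure, following 48 h 10 uM forskolin prestimulation. Gain or loss of signal fitted relative to DMSO. Viability checked by MTT in the same wells.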

[12] = target: mouse Estrogen Receptor alpha (Era), Esr1 (gene 13982) (UniProt P19785); assay: NVS_NR_mERa: NovaScreen (NVS) Nuclear Receptor Binding Assay for mouse Estrogen Receptor alpha (Era) (AID 2283378);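 also: hit means loss of bound radioligand signal relative to DMSO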
In short: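 Cell-free radioligand binding with extracted mouse Era protein; competitive displacement of radiolabelled ligand, read by filter-based scintillation counting 18 hours after dosing. Loss of signal versus DMSO baseline taken as binding; single screening concentration 25 uM, actives followed in concentration series.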

[13] = target: Agonist Androgen Response Element (ARE), AR (gene 367) (UniProt P10275); assay: OT_AR_ARELUC_AG_1440: Odyssey Thera (OT) 24-hour CHO-K1 Luciferase Assay for Agonist Androgen Response Element (ARE) (AID 2283379)
In short: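 Gain-of-signal reporter endpoint: cells (CHO-K1, hamster) are treated 24 h, luciferin/ATP reagent added, and luminescence compared with DMSO baseline.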

[14] = target: Estrogen receptor beta (Homo sapiens) (UniProt Q92731); assay: OT_ER_ERbERb_1440: Odyssey Thera (OT) 24-hour HEK293T Protein-Complementation Assay for Estrogen Receptor-beta/-beta Homodimer (AID 2283380);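 also: scored as signal increase over DMSO baseline for both agonists and antagonists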
In short: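 HEK293T cells stably expressing ER beta LBD (aa 310-547) homodimer fragment-complementation reporter, dosed 24 h. Cells formaldehyde-fixed, Draq5-stained; gain in nuclear (agonist) or nuclear plus cytoplasmic (antagonist) fluorescence versus DMSO read by laser scanning cytometry.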

[15] = CEETOX_H295R_ANDR: CeeTox H295R High-throughput Steroidogenesis Assay for Androstenedione (ANDR) (AID 2283436; active = hit-call score of the fitted dose curve at least 0.9, where 1 is the maximum; inactive = score below 0.9;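 also: human H295R adrenal cells exposed for 48 h with androstenedione measured in medium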); conditions: actives raise or lower the signal
In short: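 48 h chemical exposure, H295R cells, DMEM/F12 + ITS+ and Nu-Serum. Medium androstenedione: MTBE extraction, C18 reverse-phase HPLC, ESI+ MS/MS. Fit bidirectional vs DMSO; MTT viability in same wells.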

Measured: AC50

Chain of Bile acid receptor (Homo sapiens) (Q96RI1 whole entry, looked up, the tested form may be a part): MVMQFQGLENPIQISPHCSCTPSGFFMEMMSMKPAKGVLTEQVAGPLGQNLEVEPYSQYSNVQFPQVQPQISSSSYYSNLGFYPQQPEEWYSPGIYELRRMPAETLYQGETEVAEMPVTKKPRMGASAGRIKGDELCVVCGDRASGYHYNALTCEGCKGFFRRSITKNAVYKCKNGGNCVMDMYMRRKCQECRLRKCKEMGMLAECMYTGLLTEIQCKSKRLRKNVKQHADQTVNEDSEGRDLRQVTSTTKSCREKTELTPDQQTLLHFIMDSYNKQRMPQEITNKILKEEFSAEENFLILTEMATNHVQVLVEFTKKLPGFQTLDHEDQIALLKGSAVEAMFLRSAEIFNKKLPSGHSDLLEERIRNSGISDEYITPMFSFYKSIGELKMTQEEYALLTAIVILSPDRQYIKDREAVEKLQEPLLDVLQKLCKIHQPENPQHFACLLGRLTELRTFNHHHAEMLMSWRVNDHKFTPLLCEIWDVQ
Chain of Peroxisome proliferator-activated receptor gamma (Homo sapiens) (P37231 whole entry, looked up, the tested form may be a part): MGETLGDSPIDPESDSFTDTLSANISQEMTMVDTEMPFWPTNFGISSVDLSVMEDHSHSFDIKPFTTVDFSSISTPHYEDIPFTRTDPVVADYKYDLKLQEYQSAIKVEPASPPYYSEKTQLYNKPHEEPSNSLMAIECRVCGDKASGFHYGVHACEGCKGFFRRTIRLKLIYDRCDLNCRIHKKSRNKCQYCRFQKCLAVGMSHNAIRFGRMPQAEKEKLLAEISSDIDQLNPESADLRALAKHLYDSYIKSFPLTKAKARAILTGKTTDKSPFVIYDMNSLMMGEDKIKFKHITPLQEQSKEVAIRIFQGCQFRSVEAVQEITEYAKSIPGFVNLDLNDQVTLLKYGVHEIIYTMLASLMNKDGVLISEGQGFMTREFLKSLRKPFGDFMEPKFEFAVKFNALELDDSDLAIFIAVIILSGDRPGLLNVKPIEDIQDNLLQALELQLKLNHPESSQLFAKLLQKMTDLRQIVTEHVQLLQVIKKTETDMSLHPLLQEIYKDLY
Chain of Estrogen receptor beta (Homo sapiens) (Q92731 whole entry, looked up, the tested form may be a part): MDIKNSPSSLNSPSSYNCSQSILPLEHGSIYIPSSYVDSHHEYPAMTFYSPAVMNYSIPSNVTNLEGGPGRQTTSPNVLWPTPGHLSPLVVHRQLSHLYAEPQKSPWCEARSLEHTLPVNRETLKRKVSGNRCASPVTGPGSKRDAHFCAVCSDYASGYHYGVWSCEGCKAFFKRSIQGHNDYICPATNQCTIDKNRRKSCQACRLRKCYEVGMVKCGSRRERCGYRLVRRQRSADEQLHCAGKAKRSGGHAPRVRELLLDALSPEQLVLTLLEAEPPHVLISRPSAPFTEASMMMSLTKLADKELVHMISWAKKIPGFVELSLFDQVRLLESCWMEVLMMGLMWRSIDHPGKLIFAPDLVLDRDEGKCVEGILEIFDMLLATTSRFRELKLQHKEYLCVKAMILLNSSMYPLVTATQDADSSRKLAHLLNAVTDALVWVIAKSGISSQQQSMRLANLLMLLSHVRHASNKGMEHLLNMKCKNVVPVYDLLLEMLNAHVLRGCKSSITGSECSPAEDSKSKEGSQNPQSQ
Chain of Estrogen receptor (Homo sapiens) (P03372 whole entry, looked up): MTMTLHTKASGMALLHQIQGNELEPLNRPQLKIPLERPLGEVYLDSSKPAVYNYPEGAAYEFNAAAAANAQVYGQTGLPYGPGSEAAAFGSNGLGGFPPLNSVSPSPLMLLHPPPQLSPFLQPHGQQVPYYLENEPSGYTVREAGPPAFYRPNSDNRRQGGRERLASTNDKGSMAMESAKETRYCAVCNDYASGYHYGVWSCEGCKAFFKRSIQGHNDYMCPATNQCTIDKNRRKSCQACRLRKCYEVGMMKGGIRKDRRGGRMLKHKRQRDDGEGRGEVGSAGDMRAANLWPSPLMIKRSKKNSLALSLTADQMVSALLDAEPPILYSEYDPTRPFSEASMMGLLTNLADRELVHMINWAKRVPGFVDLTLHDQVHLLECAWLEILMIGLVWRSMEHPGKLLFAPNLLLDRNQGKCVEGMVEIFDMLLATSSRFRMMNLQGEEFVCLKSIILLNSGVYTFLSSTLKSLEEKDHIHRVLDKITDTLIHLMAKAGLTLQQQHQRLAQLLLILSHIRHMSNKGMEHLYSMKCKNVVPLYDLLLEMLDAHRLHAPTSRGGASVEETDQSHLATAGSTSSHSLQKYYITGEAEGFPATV
Chain of Retinoic acid receptor RXR-alpha (Homo sapiens) (P19793 whole entry, looked up, the tested form may be a part): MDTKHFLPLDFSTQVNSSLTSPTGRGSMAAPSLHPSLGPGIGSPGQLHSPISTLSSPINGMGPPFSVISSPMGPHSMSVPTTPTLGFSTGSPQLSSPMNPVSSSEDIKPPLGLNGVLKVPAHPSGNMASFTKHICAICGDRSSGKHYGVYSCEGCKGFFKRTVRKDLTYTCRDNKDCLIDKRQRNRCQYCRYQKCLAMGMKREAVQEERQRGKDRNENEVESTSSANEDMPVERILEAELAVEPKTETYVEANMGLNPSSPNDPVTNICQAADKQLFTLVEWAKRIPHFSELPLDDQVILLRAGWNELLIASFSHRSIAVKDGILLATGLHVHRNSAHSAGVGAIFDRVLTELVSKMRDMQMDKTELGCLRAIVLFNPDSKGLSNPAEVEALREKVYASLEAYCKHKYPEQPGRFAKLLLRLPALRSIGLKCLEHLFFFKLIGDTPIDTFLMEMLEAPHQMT
Chain of Agonist Androgen Response Element (ARE), AR (gene 367) (P10275 whole entry, looked up): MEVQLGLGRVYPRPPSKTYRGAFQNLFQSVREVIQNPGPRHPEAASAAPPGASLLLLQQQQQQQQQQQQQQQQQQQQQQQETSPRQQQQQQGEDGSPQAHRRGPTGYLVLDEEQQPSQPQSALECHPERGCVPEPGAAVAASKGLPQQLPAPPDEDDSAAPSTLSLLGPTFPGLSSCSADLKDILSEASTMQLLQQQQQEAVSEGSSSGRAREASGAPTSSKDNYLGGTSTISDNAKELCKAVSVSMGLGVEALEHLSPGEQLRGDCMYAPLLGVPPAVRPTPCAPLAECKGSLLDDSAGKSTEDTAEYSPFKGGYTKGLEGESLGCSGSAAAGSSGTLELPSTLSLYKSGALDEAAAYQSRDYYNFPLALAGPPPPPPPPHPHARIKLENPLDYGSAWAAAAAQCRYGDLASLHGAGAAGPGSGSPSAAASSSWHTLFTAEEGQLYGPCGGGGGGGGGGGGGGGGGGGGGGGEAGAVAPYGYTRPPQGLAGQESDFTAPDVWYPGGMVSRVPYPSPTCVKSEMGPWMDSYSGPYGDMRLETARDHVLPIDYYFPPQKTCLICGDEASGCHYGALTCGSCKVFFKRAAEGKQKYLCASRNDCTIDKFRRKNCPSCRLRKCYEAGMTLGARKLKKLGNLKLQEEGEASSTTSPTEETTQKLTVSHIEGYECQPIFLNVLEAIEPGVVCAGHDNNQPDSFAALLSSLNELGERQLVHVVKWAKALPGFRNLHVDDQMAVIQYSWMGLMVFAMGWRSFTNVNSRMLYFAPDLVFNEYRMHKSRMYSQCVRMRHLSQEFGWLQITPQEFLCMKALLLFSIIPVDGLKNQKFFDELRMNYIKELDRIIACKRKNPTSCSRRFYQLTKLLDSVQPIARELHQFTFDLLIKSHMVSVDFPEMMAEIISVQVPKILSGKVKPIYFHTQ
Chain of mouse Estrogen Receptor alpha (Era), Esr1 (gene 13982) (P19785 whole entry, looked up): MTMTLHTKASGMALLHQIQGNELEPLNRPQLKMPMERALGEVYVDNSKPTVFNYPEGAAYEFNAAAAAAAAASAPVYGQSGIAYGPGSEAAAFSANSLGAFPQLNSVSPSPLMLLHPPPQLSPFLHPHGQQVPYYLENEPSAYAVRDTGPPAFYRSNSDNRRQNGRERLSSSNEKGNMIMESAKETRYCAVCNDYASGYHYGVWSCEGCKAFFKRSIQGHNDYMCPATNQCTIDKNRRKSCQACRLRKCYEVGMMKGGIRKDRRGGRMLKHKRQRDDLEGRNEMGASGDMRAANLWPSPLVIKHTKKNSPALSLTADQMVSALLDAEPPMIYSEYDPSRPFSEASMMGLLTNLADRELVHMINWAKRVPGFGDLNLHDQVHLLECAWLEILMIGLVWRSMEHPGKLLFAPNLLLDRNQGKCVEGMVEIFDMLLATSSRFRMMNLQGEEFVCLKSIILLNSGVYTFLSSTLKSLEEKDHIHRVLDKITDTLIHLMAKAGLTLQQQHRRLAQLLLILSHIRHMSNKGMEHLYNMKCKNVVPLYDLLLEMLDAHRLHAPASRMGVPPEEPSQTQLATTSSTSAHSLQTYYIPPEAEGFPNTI

O=C(O)C(=O)O
inactive: [1] | [2]

CCCCCC(C)OC(=O)COc1ccc(Cl)c2cccnc12 (configuration not stated)
inactive: [3] | [4] | [8] | [1] | [2] | [10] | [11]
active: [5] 44 µM | [6] 22.7 µM | [7] 15 µM | [9] 18.7 µM

Nc1cc(Cl)c(-c2cc(Cl)c(N)cc2Cl)cc1Cl
active: [12] 0.389 µM

Cc1ccc(C)c(S(=O)(=O)O)c1
inactive: [7] | [1] | [2]

CC(=O)Nc1ccc(O)cc1
inactive: [13] | [14] | [8] | [1] | [2]

CC(C)c1c(C(=O)Nc2ccccc2)c(-c2ccccc2)c(-c2ccc(F)cc2)n1CC[C@@H](O)C[C@@H](O)CC(=O)O
inactive: [1] | [2]

Cc1[nH]nc2c1N=C(c1ccccc1Cl)c1cc([N+](=O)[O-])ccc1N2
inactive: [14]
active: [5] 1.06 µM | [6] 0.279 µM

Cc1cccc2c1ccc1ccccc12
inactive: [9] | [10] | [11] | [15]

O=S(=O)(O)c1ccccc1
inactive: [14] | [5] | [6] | [7] | [8] | [1] | [2]

CCc1ccccc1O
inactive: [14] | [3] | [4] | [5] | [1] | [2]

Cc1cc(Cc2cc(C)cc(C(C)(C)C)c2O)c(O)c(C(C)(C)C)c1
inactive: [14] | [3] | [4] | [2]

C[C@]12CC[C@@H]3c4ccc(O)cc4CC[C@H]3[C@@H]1CC[C@@H]2OC(=O)CCC1CCCC1
active: [12] 0.0452 µM

CCCCCCC(C)(C)C(=O)O
inactive: [13] | [14] | [3] | [4] | [5] | [6] | [7] | [8] | [1] | [2]

O=C(O)c1cccc(C(=O)O)n1
inactive: [14] | [3] | [4] | [7] | [8] | [1] | [2]

c1cc[nH]c1
inactive: [9] | [10] | [11] | [15]

Cc1cc(C(C)(C)C)c(O)c(C(C)(C)C)c1
inactive: [14] | [1] | [2]
active: [5] 11.3 µM | [6] 11.4 µM | [7] 74.6 µM | [8] 77.3 µM

CC(C)(c1ccc(Oc2ccc(N)cc2)cc1)c1ccc(Oc2ccc(N)cc2)cc1
active: [9] 0.249 µM | [10] 0.0361 µM | [11] 0.235 µM | [15] 0.234 µM

O=C1NS(=O)(=O)c2ccccc21
inactive: [14] | [7] | [8] | [1] | [2]

CS(=O)(=O)c1ccc([C@@H](CC2CCCC2)C(=O)Nc2cnccn2)cc1Cl
inactive: [7]
